# Among all 330,000 compounds or so, about 10,000 (3%) were called active.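 How the source made its calls: active means inhibition of at least 50% at 8 µM in the primary screen; inactive means the rest.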 This excerpt belongs to a sample that is enriched for actives.
# Biological target: Protein Mdm4 (Homo sapiens) + E3 ubiquitin-protein ligase Mdm2 (Homo sapiens) (UniProt O15151+Q00987)
# Test: disruptors of Mdm2/MdmX RING complex – cell-based, luminescence, split luciferase, SaOS-2, uHTS, primary screen (AID 485346)
# Conditions: SaOS-2 split-luciferase Mdm2/MdmX complementation, at 8 µM, stronger effect = higher value
# Protein Mdm4 (Homo sapiens) + E3 ubiquitin-protein ligase Mdm2 (Homo sapiens), sequence (O15151 whole entry, looked up): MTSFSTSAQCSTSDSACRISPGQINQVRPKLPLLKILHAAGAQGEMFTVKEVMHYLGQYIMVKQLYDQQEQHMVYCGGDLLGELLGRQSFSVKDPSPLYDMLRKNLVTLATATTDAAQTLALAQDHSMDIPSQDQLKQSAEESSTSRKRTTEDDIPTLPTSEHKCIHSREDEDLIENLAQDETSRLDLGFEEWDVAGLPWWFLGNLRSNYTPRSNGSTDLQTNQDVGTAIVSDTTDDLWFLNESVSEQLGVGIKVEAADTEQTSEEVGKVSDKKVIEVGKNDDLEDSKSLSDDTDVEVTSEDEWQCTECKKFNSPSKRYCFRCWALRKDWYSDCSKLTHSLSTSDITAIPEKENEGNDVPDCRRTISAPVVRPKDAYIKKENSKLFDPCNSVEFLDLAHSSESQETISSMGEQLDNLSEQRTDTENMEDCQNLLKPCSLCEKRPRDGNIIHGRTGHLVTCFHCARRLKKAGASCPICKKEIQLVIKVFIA
# Protein Mdm4 (Homo sapiens) + E3 ubiquitin-protein ligase Mdm2 (Homo sapiens), sequence (Q00987 whole entry, looked up): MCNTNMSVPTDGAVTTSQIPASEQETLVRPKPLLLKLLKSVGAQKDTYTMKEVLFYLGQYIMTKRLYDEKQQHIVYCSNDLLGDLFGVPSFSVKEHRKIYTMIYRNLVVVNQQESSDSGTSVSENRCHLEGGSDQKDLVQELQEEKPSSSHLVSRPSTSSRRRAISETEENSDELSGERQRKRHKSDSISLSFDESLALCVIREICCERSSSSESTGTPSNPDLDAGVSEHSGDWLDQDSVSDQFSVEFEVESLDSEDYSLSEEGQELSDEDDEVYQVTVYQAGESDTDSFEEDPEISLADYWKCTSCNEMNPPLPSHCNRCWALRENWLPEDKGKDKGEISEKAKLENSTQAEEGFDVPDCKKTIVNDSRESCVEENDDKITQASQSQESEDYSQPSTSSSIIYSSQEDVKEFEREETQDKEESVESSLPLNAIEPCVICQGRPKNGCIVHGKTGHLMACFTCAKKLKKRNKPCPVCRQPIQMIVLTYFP
row,SMILES,inhibition
1,O=C(Nc1cccc(-c2cscn2)c1)C1CCN(Cc2ccsc2)CC1,12.7% (inactive)
2,COc1cccc(CNCCc2c[nH]c3ccccc23)c1OCc1ccccc1F,92.8% (active)
3,COc1cc(N=Cc2c(O)c3ccccc3oc2=O)c(OC)cc1Cl,20.6% (inactive)
4,COc1ccc(S(=O)(=O)N(CC(=O)N/N=C/c2ccccc2C(=O)O)c2ccccc2OC)cc1,-6.42% (inactive)
5,C=C(C)COc1ccc(-c2n[nH]c(C)c2-c2ccccc2OC)c(O)c1,53.6% (active)
6,COc1cccc(OCCOc2cccc(/C=N/n3cnnc3)c2)c1,-7.51% (inactive)
7,CCC(NC(=O)c1cc(COc2ccc(F)c(F)c2)on1)c1ccncc1 (stereo unspecified),5.8% (inactive)
8,CCOc1cc(-c2cc(-c3ccc(OC)cc3)nc(N)c2C#N)ccc1O,14.7% (inactive)
9,CCCCn1c(N)c(N(CC)C(=O)/C=C/c2ccco2)c(=O)[nH]c1=O,15.3% (inactive)
10,Cc1ccc(S(=O)(=O)N(CC(=O)N/N=C/c2ccc(F)cc2)c2cccc3cccnc23)cc1,4.5% (inactive)
11,O=C(NC(=S)Nc1ccccc1C(=O)O)c1ccc(-c2ccc(Br)cc2)o1,44.1% (inactive)
12,CCOC(=O)Cn1nnnc1C,15.3% (inactive)
13,O=C(COc1ccccc1F)Nc1nc(-c2ccccn2)cs1,72.2% (active)
14,O=C(NNc1ccccc1Cl)C(O)(c1cccc(C(F)(F)F)c1)c1cccc(C(F)(F)F)c1,94.5% (active)
15,COC(=O)c1ccc(NC(=O)c2ccccc2NS(=O)(=O)c2ccccc2)cc1,36.9% (inactive)
16,Cc1ccc(C(CC(=O)O)NC(=O)c2ccc(S(=O)(=O)N3CCCC3)cc2)cc1 (stereo unspecified),23.9% (inactive)
17,CCN(CC(=O)NC(C)C)C(=O)c1cc(S(=O)(=O)N2CCCCC2)ccc1N1CCCCC1,2.7% (inactive)
18,COc1ccc(C(=O)N2CC3(C)CC2CC(C)(C)C3)cc1OC (stereo unspecified),16.7% (inactive)
19,CCOc1cc(/C=N/NC(=O)c2cc(-c3ccccc3)nc3ccccc23)ccc1O,-10.1% (inactive)
20,O=C(N/N=C/c1ccc(Cl)cc1)c1nc2ccc([N+](=O)[O-])cc2c(=O)[nH]1,6.69% (inactive)
21,CSCC[C@H](NC(=O)NC1CCCC1)C(=O)O,-12.4% (inactive)
22,Cc1c(NC(=O)C(C)OC(=O)c2ccccc2O)c(=O)n(-c2ccccc2)n1C (stereo unspecified),13.1% (inactive)
23,C=CCn1c2ccccc2c2nnc(SCc3[nH]c(=O)[nH]c3C(=O)CCCCC(=O)OCC)nc21,26.8% (inactive)
24,CCN1CCN(c2ccc(S(=O)(=O)N3CCCCC3)cc2NC(=O)c2cccc(NC(C)=O)c2)CC1,12% (inactive)

row,SMILES,inhibition
1,CN(CC1CCCO1)S(=O)(=O)c1ccc(C(=O)Nc2ccc(F)cc2)cc1 (stereo unspecified),14.6% (inactive)
2,Cc1nc(SCC(=O)Nc2cc(C)on2)c2c(C)c(C)sc2n1,79.8% (active)
3,Cc1nnc(NC(=O)Nc2ccc(Cl)c(Cl)c2)s1,95.2% (active)
4,COc1ccc(N2CCN(C(=O)CNS(=O)(=O)c3ccc(C)c(C)c3)CC2)cc1,-7.3% (inactive)
5,O=C1C(C=NCC2CCCO2)=C(O)c2ccccc21 (stereo unspecified),-17% (inactive)
6,CCOc1cc(N2CCOCC2)c(OCC)cc1NC(=O)COc1cccc2cccnc12,90.6% (active)
7,COc1ccc2c(c1OC)C(=O)OC2Nc1nc(-c2ccccc2)cs1 (stereo unspecified),98.5% (active)
8,CC(C)(C)OC(=O)N1CCC(NC(=O)c2[nH]cnc2C(=O)N[C@@H](Cc2ccccc2)C(=O)OCc2ccccc2)CC1,65.6% (active)
9,Cc1nnc(SCCCCSc2nnc(C)c(=O)[nH]2)[nH]c1=O,-27.7% (inactive)
10,COc1cc(C(=O)OCC(=O)NC23CC4CC(CC(C4)C2)C3)cc(OC)c1OC,11.3% (inactive)
11,Cc1cccc(NC(=O)N2CCCCCC2)c1C,23.2% (inactive)
12,COc1ccccc1NC(=O)CCC(=O)OC(C)C(=O)c1ccccc1 (stereo unspecified),-23.8% (inactive)
13,O=C(Nc1ccc(N2CCN(C(=O)c3cccs3)CC2)cc1)c1cccnc1Cl,-22.2% (inactive)
14,COc1cc(/C=N/NC(=O)c2ccoc2C)ccc1OCCN1CCCCC1,7.93% (inactive)
15,COc1cccc(/C=C(/CC(=O)Nc2ccc(N3CCOCC3)cc2)c2nc3ccccc3s2)c1,18.2% (inactive)
16,COc1ccc(S(=O)(=O)N2CCCC2CNC(=O)C(=O)NC2CC2)cc1 (stereo unspecified),5.26% (inactive)
17,Cc1ccc(NC(=O)C(=O)NCC2CCN(C(=O)c3cccc([N+](=O)[O-])c3)CC2)cc1,-4.26% (inactive)
18,Clc1ccc(C[n+]2cc(-c3ccc(Cl)cc3)n3c2CCC3)cc1,31.8% (inactive)
19,CC1CCCN(C(=O)CN2C(=O)c3ccccc3S2(=O)=O)C1 (stereo unspecified),3.88% (inactive)
20,CSc1ccc(NC(=O)N2CC(C)OC(C)C2)cc1 (stereo unspecified),15% (inactive)
21,COc1ccccc1N(C)C(=O)c1cc(S(=O)(=O)N2CCc3ccccc32)cn1C,14.1% (inactive)
22,Cn1nc(-c2ccccc2)c(CSc2cccc(Cl)c2)c1Cl,50.5% (active)
23,CC(C)(Oc1ccc(Cl)cc1)C(=O)OCC(=O)NCCc1ccc(S(N)(=O)=O)cc1,-3.95% (inactive)
24,CC(C)Oc1ccc(C(=O)NCC(=O)Nc2ccc3c(c2)CCC3)cc1,-15.9% (inactive)

row,SMILES,inhibition
1,CCN1C[C@@H]2[C@@H]3C(=O)N(Cc4ccccc4)C(=O)[C@@H]3[C@](Cc3ccccc3)(C(=O)OC)N2C1=NC1CCCCC1,44.3% (inactive)
2,Cc1ccc(S(=O)(=O)Nc2ccc(F)c(S(=O)(=O)N3CCOCC3)c2)cc1,29.4% (inactive)
3,CC[C@]1(C(=O)OC)[C@H]2C(=O)N(Cc3ccccc3)C(=O)[C@H]2[C@H]2CN=C(SCc3ccccc3)N21,70% (active)
4,COc1ccc(CN2CCN(C(=O)c3cc(C4CC4)nn3-c3ccccc3)CC2)cc1F,12.7% (inactive)
5,O=C(/C=C/c1ccc([N+](=O)[O-])o1)NNC(=O)c1ccc(F)cc1,40% (inactive)
6,Cc1cc(C)nc(/N=C2\NC(=O)CC(C(=O)O)N2c2ccc(Cl)cc2Cl)n1 (stereo unspecified),3.8% (inactive)
7,Cc1ccsc1C(=O)OCC(=O)c1cc(C)n(CC2CCCO2)c1C (stereo unspecified),94.1% (active)
8,COc1ccc(Cl)cc1NC(=O)CN(C)C(=O)c1ccc2n[nH]nc2c1,10.7% (inactive)
9,COc1ccc(CCNC(=O)CSc2nc(C)nc3c2oc2ccccc23)cc1OC,-0.689% (inactive)
10,COc1ccc(-c2cc(C3CCN(c4ncccc4[N+](=O)[O-])CC3)[nH]n2)cc1,56.4% (active)
11,Cc1cc(S(=O)(=O)N2CCOCC2)ccc1OCC(=O)N1CCOCC1,-24.7% (inactive)
12,COc1cc(NC(=O)c2cncc(-c3ccc(C#N)cc3)c2)cc(C(=O)Nc2cccc(C(F)(F)F)c2)c1,59.6% (active)
13,CC(=O)Nc1ccc(S(=O)(=O)Nc2cc(C)cn(Cc3ccc(C)cc3)c2=O)cc1,17.7% (inactive)
14,Cn1c(=O)n(C)c2cc(C(=O)Nc3ccc(Br)cc3)ccc21,56.8% (active)
15,COc1ccc(Cn2c(=S)[nH]c3cc(C(=O)N4CCCCC4)ccc3c2=O)cc1,14.8% (inactive)
16,COc1ccc(CN(C)C(=O)CC(c2ccccc2)c2ccccc2)cc1,2.66% (inactive)
17,C=C1CCN([C@H](C(=O)NCc2cc(OC)c(OC)c(OC)c2)C(C)C)S(=O)(=O)c2ccccc21,-24.7% (inactive)
18,Cc1ccc(NC(=S)NC(=O)c2ccc(-c3ccccc3)cc2)cc1,12.8% (inactive)
19,Cc1cccc(N(CC(=O)N=Nc2c(O)[nH]c3ccccc23)S(C)(=O)=O)c1C,-22.1% (inactive)
20,Cc1nc(N=C(N)N)nc2c(C)cccc12,75.4% (active)
21,CC(OC(=O)CCc1nc(=O)c2ccccc2n1C)C(=O)NCc1ccc2c(c1)OCO2 (stereo unspecified),-11.9% (inactive)
22,Cc1cccc(NC(=S)NCc2ccc3[nH]c4c(c3c2)CCCC4)c1,63.6% (active)
23,O=C(Nc1cc(C(F)(F)F)ccc1Cl)C(=O)N1CCCCC1,4.88% (inactive)
24,Cc1ccc(C)c(CN2CCC(CNC(=O)Nc3ccc(C)c(F)c3)CC2)c1,42.6% (inactive)

row,SMILES,inhibition
1,O=C(NCCN1CCOCC1)/C(=C/c1ccc(F)cc1)NC(=O)c1ccccc1,-6.74% (inactive)
2,COc1cccc(CNC(=O)c2n[nH]c3ccccc23)c1,-9.68% (inactive)
3,O=C(NC(=O)c1ccccc1N1CCCCC1)Nc1ccc(Br)cc1,51.5% (active)
4,OCC[C@H]1C[C@H](O)[C@@H](O)[C@]2(CCCCO2)O1,-0.668% (inactive)
5,COCCCN1C(=O)C(=O)/C(=C(/O)c2ccc(S(=O)(=O)N3CCOCC3)cc2)C1c1ccc(F)cc1 (stereo unspecified),-23.9% (inactive)
6,O=C(OC1CCOC1=O)c1ccc(-c2nc3ccccc3s2)s1 (stereo unspecified),-9.1% (inactive)
7,CC(C)c1ccc(NC(=O)COC(=O)c2ccc(CN3CCCC3=O)cc2)cc1,8.45% (inactive)
8,Cc1cc(-c2csc(N)n2)c(C)n1-c1ccccc1,9.07% (inactive)
9,Cc1ccc(C(=O)NCCc2nnc(SCC(=O)Nc3cccc(C(=O)O)c3)n2C)cc1,-17.8% (inactive)
10,CCCCC(c1nnnn1CS(=O)(=O)c1ccc(C)cc1)N1CCC(C(N)=O)CC1 (stereo unspecified),20% (inactive)
11,COc1ccc2[nH]c3c(c2c1)CCN1C(=O)C(CC(=O)NCCCN(C)C)C[C@H](C(=O)N2CCOCC2)[C@@]31CCC1CCCC1 (stereo partly specified),-3.6% (inactive)
12,O=C(CCCn1c(=O)[nH]c2cc(Cl)ccc2c1=O)NCCN1CCN(c2ccccc2)CC1,9.17% (inactive)
13,CCOc1ccc(-c2cc(C(=O)N/N=C/c3ccc(O)cc3)c3ccccc3n2)cc1,76.9% (active)
14,Cc1ccc(C)c(N2CCN(C(=O)CCCn3c(=O)c4cccn4c4cccnc43)CC2)c1,1.5% (inactive)
15,CCCC(=O)Nc1ccc(C(=O)N/N=C/c2ccc[nH]2)cc1,70.3% (active)
16,C=CCn1c(SCC(=O)NCC2CCCO2)nc2sc(C)c(C)c2c1=O (stereo unspecified),2.91% (inactive)
17,O=C(N1CCCC1)C12CC3CC(C1)CC(C(=O)N1CCCC1)(C3)C2,0.875% (inactive)
18,Cc1oc2cc([N+](=O)[O-])c(O)c([N+](=O)[O-])c2c1C(=O)c1ccc(Br)cc1,-16.1% (inactive)
19,O=c1ccc2cc(S(=O)(=O)NCCCc3ccccc3)ccc2[nH]1,23.1% (inactive)
20,Fc1ccc(CNc2nc3ccccc3n3nnnc23)cc1,54% (active)
21,Cc1nc2ccccc2n1CC(=O)N/N=C/c1cccnc1,25.2% (inactive)
22,COc1ccc(CNC(=O)COC(=O)c2sccc2C)cc1OC,14.3% (inactive)
23,CC(Oc1cccc(Cl)c1)C(=O)NC1CC(C)(C)NC(C)(C)C1 (stereo unspecified),12.5% (inactive)
24,COC(c1ccccc1)c1nnc(CCC(=O)N2CCN(CCOc3ccccc3)CC2)o1 (stereo unspecified),-18.9% (inactive)
